Inconclusive results are not listed. Calls of active or inactive are those of the source. The calls were made as follows, unless noted: active = hit-call score of the fitted dose curve at least 0.9, where 1 is the maximum; inconclusive = response in the unintended direction; inactive = score below 0.9.
Columns and labels:
[1] = IUF_NPC3_neuronal_differentiation_120hr: Leibniz Research Institute for Environmental Medicine (IUF) 120-hour Neuronal Differentiation Assay (NPC3) (AID 2284301; active = hit-call score of the fitted dose curve at least 0.9, where 1 is the maximum; inactive = score below 0.9)
Outline: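 Neuronal differentiation of primary human neural progenitors measured by high-content imaging: percent TUBB3+ of Hoechst+ nuclei within migrated area at 120 h, seven-point serial dilution plus solvent control, gain or loss relative to DMSO.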

[2] = IUF_NPC4_neurite_length_120hr: Leibniz Research Institute for Environmental Medicine (IUF) 120-hour Neuronal Morphology Assay for Neurite Length (NPC4) (AID 2284302; active = hit-call score of the fitted dose curve at least 0.9, where 1 is the maximum; inactive = score below 0.9)
Outline: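 Neurons from differentiating human fetal neural progenitor spheres are scored for average neurite length after five days of compound exposure. Fitting uses DMSO as negative control.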

[3] = IUF_NPC5_oligodendrocyte_differentiation_120hr: Leibniz Research Institute for Environmental Medicine (IUF) 120-hour Oligodendrocyte Differentiation Assay (NPC5) (AID 2284304);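 also: primary human fetal neural progenitor spheres plated to migrate and differentiate; share of O4-positive cells among Hoechst nuclei found by CNN image analysis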
Outline: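 hNPC spheres, fetal cortex GW 16-19; PDL/laminin, DMEM:F12 3:1 + 1% N2, 37C/5% CO2; 7 concentrations + solvent control, 5 d exposure, half-change day 3. Readout: %O4+ of Hoechst+ nuclei in migration area, CNN classification; DMSO baseline.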

[4] = IUF_NPC4_neurite_area_120hr: Leibniz Research Institute for Environmental Medicine (IUF) 120-hour Neuronal Morphology Assay for Neurite Area (NPC4) (AID 2284305)
Outline: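 Endpoint at 120 h: automated imaging of TUBB3/Hoechst-stained differentiating human neural progenitor spheres, neurite area per neuron from skeletonization. DMSO solvent control, not above 0.1%, set the baseline; medium was half-replaced on day 3.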

[5] = IUF_NPC2-5_cytotoxicity_72hr: Cytotoxicity Assessment at 72 hours in the Leibniz Research Institute for Environmental Medicine (IUF) Neural Progenitor Cell Migration and Differentiation Assay for Cytotoxicity (NPC2-5) (AID 2284306);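 also: LDH release into supernatant measured by resorufin fluorescence marking membrane damage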
Outline: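 Primary human neural progenitor spheres migrate and differentiate on laminin. Compound is present from the start of differentiation, with DMSO kept at or below 0.1%. At 72 h, supernatant LDH is quantified fluorometrically, with values fitted in the positive direction.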

[6] = IUF_NPC2-5_cytotoxicity_120hr: Cytotoxicity Assessment at 120 hours in the Leibniz Research Institute for Environmental Medicine (IUF) Neural Progenitor Cell Migration and Differentiation Assay (NPC2-5) (AID 2284307);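 as to AC50: LDH released into supernatant as membrane damage marker via resorufin fluorescence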
Outline: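 hNPC spheres on PDL/laminin, N2 medium, 37C; 7 concs + solvent control, DMSO ≤0.1%; 5-day exposure, half medium changed day 3. LDH in supernatant at 120 h, resazurin→resorufin fluorescence, gain-of-signal.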

[7] = IUF_NPC2-5_cell_number_120hr: Cell Number Assessment at 120 hours in the Leibniz Research Institute for Environmental Medicine (IUF) Neural Progenitor Cell Migration and Differentiation Assay (NPC2-5) (AID 2284308; active = hit-call score of the fitted dose curve at least 0.9, where 1 is the maximum; inactive = score below 0.9;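 also: count of Hoechst-stained nuclei in migration zone around plated human neural progenitor spheres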)
Outline: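 Hoechst-stained nuclei within the migration area were counted by automated high content imaging after 120 h. Single hNPC spheres differentiated on poly-D-lysine/laminin in DMEM/F12 (3:1) with 1% N2, compound present throughout, DMSO ≤0.1%.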

[8] = IUF_NPC2-5_viability_120hr: Viability Assessment at 120 hours in the Leibniz Research Institute for Environmental Medicine (IUF) Neural Progenitor Cell Migration and Differentiation Assay (NPC2-5) (AID 2284312; active = hit-call score of the fitted dose curve at least 0.9, where 1 is the maximum; inactive = score below 0.9)
Outline: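 Human fetal (GW 16-19) neural progenitor spheres of 0.3 mm were plated on poly-D-lysine/laminin in N2 differentiation medium and exposed from day 0 for 120 h, with half-medium refresh at day 3. Viability was read as alamar blue resazurin-to-resorufin fluorescence against DMSO.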

[9] = VALA_TUBHUV_Agonist_CellCount: Viability Assessment in the VALA Sciences human Umbilical Vein Endothelial Tubule Formation (TUBHUV) Agonism Assay (AID 2284309)
Outline: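 Viability endpoint by fluorescent imaging of fixed nuclear/CD31-stained HUVEC–HDF co-cultures. Readout is cell count, fitted upward against 0.1% DMSO. Compound exposure was 72 h in 10 ng/ml VEGF, after 3-day co-culture priming.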

[10] = VALA_TUBIPS_Agonist_TubuleLength: VALA Sciences human iPS-derived Endothelial Tubule Formation (TUBIPS) Agonism Assay (AID 2284311)
Outline: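 Agonist-mode readout is the gain in imaged tubule length versus DMSO baseline. It was measured by fluorescence high-content imaging 72 h after dosing human iPSC-derived endothelial cells.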

[11] = VALA_TUBIPS_Antagonist_TubuleLength: VALA Sciences human iPS-derived Endothelial Tubule Formation (TUBIPS) Antagonist Assay (AID 2284313)
Outline: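 Tubule length was quantified by high-content imaging of CD31- and nuclear-stained cells, with 0.1% DMSO as neutral and 100 uM suramin as inhibition control. Compounds were applied for 3 days, in 10 ng/ml VEGF, to cultures pre-grown 3 days.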

[12] = VALA_MIGHUV2_CellCount: Viability Assessment in the VALA Sciences human Umbilical Vein Endothelial Cell Migration (MIGHUV) Assay, Area of Scratch Wound after Recovery (AID 2284314)
Outline: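 Viability read-out: Hoechst-stained nuclei counted by fluorescence imaging after a 24 h recovery period in fixed, scratched HUVEC plates. Compound was dosed within 30 min of scratching at six concentrations (triplicate); DMSO at 0.1 % served as baseline.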

[13] = VALA_MIGHUV2_Bcatenin: VALA Sciences human Umbilical Vein Endothelial Cell Migration (MIGHUV) Assay, Nuclear Translocation of beta-Catenin after Recovery (AID 2284315)
Outline: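 Nuclear beta-catenin imaged by immunofluorescence with Hoechst counterstain in fixed HUVEC, 24 h after scratch wounding and chemical addition. Six-point concentration-response in triplicate; activity scored as signal increase over 0.1% DMSO vehicle.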

[14] = VALA_MIGHUV2_WoundArea: VALA Sciences human Umbilical Vein Endothelial Cell Migration (MIGHUV) Assay, Area of Scratch Wound after Recovery (AID 2284316)
Outline: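 Wound-area endpoint read by fluorescence imaging of Hoechst-stained nuclei after a 24 h recovery period following scratch of HUVEC monolayers (9000 cells/well). Chemicals dosed within 30 min post-scratch, triplicate 6-point series, 0.1% DMSO vehicle; Cytochalasin D positive control.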

TTR (gene 7276) = assay: CCTE_GLTED_hTTR_0.5uM: CCTE's human Transthyretin (hTTR) Inhibition Assay, with 0.5uM TTR, Great Lakes Toxicology and Ecology Division (GLTED) Lab (AID 2284320; active = hit-call score of the fitted dose curve at least 0.9, where 1 is the maximum; inactive = score below 0.9)
Outline: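 Probe (ANSA) displacement from 0.5 uM human transthyretin was followed by fluorescence (ex 380, em 475) after a 2 h incubation with chemical. Activity was scored as signal loss and fitted positively relative to DMSO.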

For `CCOP(=S)(OCC)Oc1nc(Cl)c(Cl)cc1Cl`, which outcome [1] is on record?
Its outcome is “inactive”.

And the outcome [2]?
The outcome was “inactive”.

And the outcome [3]?
Its outcome is “inactive”.

And the outcome [4]?
Its outcome is “inactive”.

What about the outcome [5] of the same molecule?
The outcome was “inactive”.

And the outcome [6]?
The outcome was “inactive”.

What about the outcome [7] of the same molecule?
The outcome was “inactive”.

And the outcome [8]?
The outcome was “inactive”.

Which AC50 [1] does the source give for `COP(=O)(OC)O/C(=C\Cl)c1cc(Cl)c(Cl)cc1Cl` here?
The AC50 was 0.988 µM (active).

And the AC50 [2]?
Its AC50 is 0.466 µM (active).

What about the AC50 [4] of the same molecule?
The AC50 was 0.675 µM (active).

And the outcome [5]?
Its outcome is “inactive”.

What about the AC50 [6] of the same molecule?
Its AC50 is 5.39 µM (active).

And the AC50 [7]?
Its AC50 is 0.356 µM (active).

What about the AC50 [8] of the same molecule?
The AC50 was 1.06 µM (active).

With `CC(C)(C)c1cc(O)ccc1O` as the molecule, how does the AC50 [9] read?
Its AC50 is 11 µM (active).

What about the outcome [10] of the same molecule?
The outcome was “inactive”.

And the outcome [11]?
The outcome was “inactive”.

And the AC50 [12]?
Its AC50 is 74.3 µM (active).

What about the AC50 [13] of the same molecule?
Its AC50 is 82.8 µM (active).

What about the AC50 [14] of the same molecule?
The AC50 was 73 µM (active).

Which outcome [12] does the source give for `ClCC(Cl)CCl` here?
The outcome was “inactive”.

And the outcome [14]?
The outcome was “inactive”.

Which AC50 (TTR (gene 7276)) does the source give for `O=C(O)C(F)(F)C(F)(F)C(F)(F)C(F)(F)C(F)(F)C(F)(F)F` here?
The AC50 was 0.395 µM (active).

Which AC50 (TTR (gene 7276)) does the source give for `O=C(O)C(F)(F)C(F)(F)C(F)(F)C(F)(F)C(F)(F)C(F)(F)C(F)(F)C(F)(F)C(F)(F)C(F)(F)F` here?
Its AC50 is 1.98 µM (active).
